{"source": "PubChem BioAssay", "data": [{"assay": "binders of probe aFSTL3 on microarray, primary screen, stem cell growth factor project, biochemical, small-molecule microarray, fluorescence 635/667 (AID 1064);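 note: measures binding of the biotinylated anti-FSTL3 antibody to printed compounds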", "conditions": "higher = more signal", "values": [{"smiles": "CC(C)C[C@@H]1NC(=O)[C@@]23C(=O)N[C@@H](Cc4ccccc4)C2[C@H](C)[C@@]2(C)O[C@H]2C3/C=C/C/C=C\\CNC(=O)[C@@H](CC(C)C)NC1=O", "note": "(stereo partly specified)", "composite z-score": -0.47}, {"smiles": "C=CCC(OC(C)=O)[C@@H]1[C@@H](N(Cc2ccc(-c3cccc(C(F)(F)F)c3)o2)C(=O)c2cccc3ccccc23)c2cc(OCCCO)ccc2N1C(=O)c1ccc2ccccc2c1", "note": "(stereo partly specified)", "composite z-score": 0.125}, {"smiles": "O=C1OCCC/C=C\\[C@H]2OC34C=CCN(Cc5ccccc5)C(=O)[C@H]3N(CCCCCO)C(=O)[C@@H]4C12", "note": "(stereo partly specified)", "composite z-score": 0.566}, {"smiles": "CCCC=C(CCC)[C@@H](NC(=O)c1ccccc1)c1ccc(C(=O)OC)cc1", "composite z-score": 0.0872}, {"smiles": "COC(=O)[C@@]1(Cc2ccc(F)cc2)[C@H]2c3cc(C(=O)N4CCCC4)n(CCO)c3C[C@H]2CN1C(=O)c1ccccc1", "composite z-score": 0.0451}, {"smiles": "COCCCNC(=O)[C@@]1(Sc2ccc(C)cc2)CC(=O)N(C2CCCCC2)[C@@H]1c1ccc(CO)cc1I", "composite z-score": -0.364}, {"smiles": "COc1ccc([Si](C)(C)[C@H]2[C@H](CCO)O[C@@]3(C(=O)N(Cc4ccc(N5CCOC5=O)cc4)c4ccccc43)[C@@H]2C)cc1", "composite z-score": 0.173}, {"smiles": "C=CCNC(=O)[C@@H]1[C@H]2C(=O)O[C@H](c3ccccc3)[C@H](c3ccccc3)N2[C@H](c2ccccc2OCCO)[C@@]12C(=O)N(C(=O)OCCOC)c1ccc(C#CCCO)cc12", "composite z-score": -0.0812}, {"smiles": "COCCOC(=O)N1C(=O)[C@@]2(c3ccccc31)[C@H](C(=O)N1CCCCCCC1)[C@H]1C(=O)O[C@H](c3ccccc3)[C@H](c3ccccc3)N1[C@@H]2c1ccc(O)cc1", "composite z-score": 3.89}, {"smiles": "CCCCC(=C=CC[C@@H](O)c1cccc(OCCO)c1)CCO", "composite z-score": -0.219}, {"smiles": "O=C(NCC(F)(F)F)[C@@H]1c2ccccc2C(=O)N(CC23CC4CC(CC(C4)C2)C3)[C@H]1c1ccc(CO)cc1", "composite z-score": -0.473}, {"smiles": "C=CCC(OC(C)=O)[C@@H]1[C@@H](N(Cc2cccc3ccccc23)C(=O)c2ccc(C)cc2)c2cc(OCCCO)ccc2N1C(=O)c1ccc2ccccc2n1", "note": "(stereo partly specified)", "composite z-score": -0.0635}, {"smiles": "CC#CCO[Si](C#CCCCCCC)(C(C)C)C(C)C", "composite z-score": 1.3}, {"smiles": "CC(C)(C)OC(=O)CC[C@]1(C(N)=O)N=C(c2ccc(OCCCO)cc2)O[C@H]1c1ccccc1CN=[N+]=[N-]", "composite z-score": 0.68}, {"smiles": "COc1ccc(CCNC(=O)[C@@]2(C)c3ccccc3C(=O)N(Cc3cc(C(F)(F)F)cc(C(F)(F)F)c3)[C@H]2c2ccc(CO)cc2)cc1", "composite z-score": 1.42}, {"smiles": "CN(C)CCCC[C@@H]1NC(=O)[C@@H]2C[C@H](C(=O)NCCCCCCNC(=O)CS)[C@H](c3cccc(OCCO)c3)N2C1=O", "composite z-score": 0.0594}, {"smiles": "COCCCNC(=O)[C@@H]1c2ccccc2C(=O)N(C2CCCCC2)[C@H]1c1ccc(CO)cc1", "composite z-score": 0.503}, {"smiles": "COC(=O)C1=CC(CCCO)=CC(C2CC2)N(Cc2cccc(OC(F)(F)F)c2)C=C1C(=O)OC", "note": "(stereo unspecified)", "composite z-score": -0.207}, {"smiles": "C=C(C(=O)CC[C@@H](OC(C)=O)c1cccc(OCCO)c1)C(C)C", "composite z-score": -0.0377}, {"smiles": "COc1ccc([Si](C)(C)[C@@H]2[C@@H](CC(=O)N(CCO)Cc3ccccc3)O[C@]3(C(=O)N(Cc4ccc(N5CCC5=O)cc4)c4ccccc43)[C@H]2C)cc1", "composite z-score": -0.0664}, {"smiles": "CC(C)CNC(=O)[C@@H]1c2ccccc2C(=O)N(CC23CC4CC(CC(C4)C2)C3)[C@H]1c1ccc(CO)cc1", "composite z-score": -0.146}, {"smiles": "COc1cc2c(cc1O)C(c1ccc(CN3CCCC3)cc1)N(Cc1ccc([N+](=O)[O-])o1)CC2", "note": "(stereo unspecified)", "composite z-score": -0.649}, {"smiles": "COC(=O)[C@]1(CO)N=C(c2ccc(OCCCO)cc2)O[C@@H]1c1ccccc1CN=[N+]=[N-]", "composite z-score": -0.0858}, {"smiles": "COCCOC(=O)N1C(=O)[C@@]2(c3ccccc31)[C@H](c1ccc(OCCO)cc1)N1[C@H](c3ccccc3)[C@H](c3ccccc3)OC(=O)[C@H]1[C@@H]2C(=O)N1CCN(c2ncccn2)CC1", "composite z-score": -0.185}, {"smiles": "COCCOC(=O)N1C(=O)[C@@]2(c3cc(C#Cc4ccc(OC)cc4)ccc31)[C@H](c1ccc(OCCO)cc1)N1[C@H](c3ccccc3)[C@H](c3ccccc3)OC(=O)[C@H]1[C@@H]2C(=O)N1CCCCCCC1", "composite z-score": 2.51}, {"smiles": "Cc1ccccc1C(O)C1C=CC2C(=O)N(c3ccccc3)C(=O)C2N1Nc1ccccc1F", "note": "(stereo unspecified)", "composite z-score": 0.397}, {"smiles": "CO[C@H]1O[C@H](CO)[C@@H](OC(=O)Nc2ccc(C(F)(F)F)cc2)[C@H](OC(=O)Nc2ccccc2-c2ccccc2)[C@@H]1OC(=O)Nc1ccccc1-c1ccccc1", "composite z-score": 0.433}, {"smiles": "C=C(COC)C(=O)CC[C@@H](OC(C)=O)c1ccc(OCCO)cc1", "composite z-score": 0.266}, {"smiles": "CCC(CC)C(O)C1C=CC2C(=O)N(C)C(=O)C2N1N1CCCCC1", "note": "(stereo unspecified)", "composite z-score": 0.104}, {"smiles": "CCCC[C@@H]1C[C@H]1[C@@H](NC(=O)c1ccc(C(F)(F)F)cc1)c1ccc(C(=O)OC)cc1", "composite z-score": 1.54}, {"smiles": "C=CCN1C(=O)[C@]2(O[C@H](CCn3cc([C@H](O)c4ccccc4)nn3)[C@@H]([Si](C)(C)c3ccc(OC)cc3)[C@@H]2C)c2cc(N3C(=O)c4cccc5cccc3c45)ccc21", "composite z-score": -0.144}, {"smiles": "COc1ccc([Si](C)(C)[C@H]2[C@H](CCO)O[C@@]3(C(=O)N(Cc4ccccc4)c4ccc(N(C=O)c5ccccc5)cc43)[C@@H]2C)cc1", "composite z-score": -0.317}, {"smiles": "COCCOC(=O)N1C(=O)[C@@]2(c3cc(C#Cc4ccc(OC)cc4)ccc31)[C@H](C(=O)Nc1nc3ccccc3s1)[C@H]1C(=O)O[C@H](c3ccccc3)[C@H](c3ccccc3)N1[C@@H]2c1ccccc1OCCO", "composite z-score": -0.233}, {"smiles": "CN(C)C(=O)[C@]1(Cc2ccccc2)N=C(c2ccc(OCCCO)cc2)O[C@@H]1c1ccccc1", "composite z-score": -0.129}, {"smiles": "CCCCC(=C=CC[C@H](O)c1ccc(OCCO)cc1)C[C@H](O)c1ccccn1", "composite z-score": -0.199}, {"smiles": "Cc1ccc(S(=O)(=O)N2[C@@H](c3ccccc3)C(C(=O)O)=CC[C@H]2c2ccc(C#N)cc2)cc1", "composite z-score": 0.163}]}]}
